Assay results from publication PMC4336329 (PLoS ONE, 2015).
The campaign covered roughly 310,000 compounds. About 14,000 (4.5%) showed an effect of 50% or more. Effects have a minus sign here. This is one part of a sample in which strong results are shown more often than they occur.

Each compound was assayed against human ether-à-go-go-related gene (hERG) potassium channel (human, UniProt Q12809) (assay: primary screen, population patch clamp on CHO cells stably expressing hERG; higher = less effect of the substance).
Sequence of human ether-à-go-go-related gene (hERG) potassium channel (Q12809 whole entry, looked up): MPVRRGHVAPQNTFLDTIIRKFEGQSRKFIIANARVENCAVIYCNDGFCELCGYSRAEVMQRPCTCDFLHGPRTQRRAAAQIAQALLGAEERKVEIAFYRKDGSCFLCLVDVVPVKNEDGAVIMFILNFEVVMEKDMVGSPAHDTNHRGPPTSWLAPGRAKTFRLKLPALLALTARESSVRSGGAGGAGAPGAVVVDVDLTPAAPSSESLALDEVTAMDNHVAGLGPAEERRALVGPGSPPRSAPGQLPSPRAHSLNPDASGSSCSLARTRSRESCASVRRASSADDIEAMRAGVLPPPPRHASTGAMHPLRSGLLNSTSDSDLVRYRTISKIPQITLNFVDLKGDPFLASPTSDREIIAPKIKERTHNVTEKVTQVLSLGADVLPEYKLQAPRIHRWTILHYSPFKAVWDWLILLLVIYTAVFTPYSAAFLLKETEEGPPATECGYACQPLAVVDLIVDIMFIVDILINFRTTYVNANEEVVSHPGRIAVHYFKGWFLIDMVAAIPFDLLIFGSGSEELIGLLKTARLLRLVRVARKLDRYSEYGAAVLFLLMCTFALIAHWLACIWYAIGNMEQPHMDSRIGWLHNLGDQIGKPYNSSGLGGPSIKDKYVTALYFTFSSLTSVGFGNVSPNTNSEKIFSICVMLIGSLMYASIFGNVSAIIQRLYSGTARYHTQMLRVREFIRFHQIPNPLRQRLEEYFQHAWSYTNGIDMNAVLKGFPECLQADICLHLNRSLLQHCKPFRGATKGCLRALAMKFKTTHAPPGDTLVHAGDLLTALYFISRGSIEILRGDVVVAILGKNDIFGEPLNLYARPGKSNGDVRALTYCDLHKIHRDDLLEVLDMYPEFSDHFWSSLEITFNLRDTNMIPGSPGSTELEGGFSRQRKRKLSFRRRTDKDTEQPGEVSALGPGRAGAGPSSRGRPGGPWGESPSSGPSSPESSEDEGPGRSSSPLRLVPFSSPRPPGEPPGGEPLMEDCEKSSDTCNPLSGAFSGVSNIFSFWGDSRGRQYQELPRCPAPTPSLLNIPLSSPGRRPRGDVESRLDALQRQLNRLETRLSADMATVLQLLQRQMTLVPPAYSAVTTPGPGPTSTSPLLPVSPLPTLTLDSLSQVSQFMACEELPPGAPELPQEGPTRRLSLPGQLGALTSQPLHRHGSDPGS
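Note: peak tail current of the secondary pulse compared with the same well before compound.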

Compared with Cc1[nH]c2ccc(C(=O)N3CCN(C)CC3)cc2c1C, CCOc1cc(C(=S)N2CCN(C)CC2)ccc1OCC(=O)N1CCCC1 is lower in “hERG current change (%, negative = inhibition) at 10uM” value: 30.8% for the first, 16% for the second.

First: COc1ccc(C2CC(c3cccs3)=NN2c2ccc(F)cc2)cc1OC (stereo not drawn)
Second: COc1ccccc1NC(=O)c1ccccc1-c1nc(-c2ccccc2OC)no1
The “hERG current change (%, negative = inhibition) at 10uM” value of the first is higher: 26.6% for the first, -57.7% for the second.

First: CCN1CCN(CCCNC(=O)c2ccc(NC(=O)C3=CSCCO3)cc2)CC1
Second: O=C(CCn1c(=O)oc2ccccc21)NCCCN1CCN(c2ccc(F)cc2)CC1
The “hERG current change (%, negative = inhibition) at 10uM” value of the first is higher: 19.9% for the first, -66.2% for the second.

Compared with CCOc1ccccc1NC(=O)c1ccccc1-c1nc(-c2ccccc2OC)no1, COc1ccccc1-c1noc(-c2ccccc2C(=O)Nc2ccccc2)n1 is higher in “hERG current change (%, negative = inhibition) at 10uM” value: -35.6% for the first, 13.9% for the second.

Going from COc1ccccc1NC(=O)c1ccc(Br)o1 to COc1ccccc1NC(=O)c1ccc(N)cc1, the “hERG current change (%, negative = inhibition) at 10uM” value rises from -6.16% to 5.63%.

First: COc1ccccc1NC(=O)c1cc(C(=O)Nc2ccccc2OC)cc([N+](=O)[O-])c1
Second: COc1ccccc1NC(=O)c1cc(N)cc(C(=O)Nc2ccccc2OC)c1
The “hERG current change (%, negative = inhibition) at 10uM” value of the first is higher: 21.1% for the first, -50.6% for the second.

Compared with O=C(Nc1ccccc1O)c1ccc(C(=O)c2ccccc2)o1, COc1ccccc1NC(=O)c1ccc(C(=O)c2ccccc2)o1 is lower in “hERG current change (%, negative = inhibition) at 10uM” value: 11.2% for the first, -69.4% for the second.

Going from COc1ccc(C(=O)OCC(=O)NC(C)CCc2ccccc2)cc1OC (stereo not drawn) to COc1ccc([N+](=O)[O-])cc1C(=O)C(=O)c1ccccc1, the “hERG current change (%, negative = inhibition) at 10uM” value rises from 0.524% to 8.56%.

First: O=C(COc1ccc([N+](=O)[O-])cc1)N(Cc1ccccc1)Cc1ccccc1
Second: N#Cc1ccc(Cn2ccnc2C(=O)Nc2ccccc2)cc1
The “hERG current change (%, negative = inhibition) at 10uM” value of the first is higher: -41.5% for the first, -87% for the second.

Compared with COC(=O)c1c(C)oc2ccc(OC(=O)N3CCOCC3)cc12, O=C(CCn1c(=O)oc2ccccc21)NCCN1CCOCC1 is higher in “hERG current change (%, negative = inhibition) at 10uM” value: -8.62% for the first, -2.83% for the second.

First: CCC(CC)c1nnc(NC(=O)c2cc(C(=O)OC)cc([N+](=O)[O-])c2)s1
Second: COC(=O)c1ccc(OC(=O)CCS(=O)(=O)c2ccc(C)cc2)cc1
The “hERG current change (%, negative = inhibition) at 10uM” value of the first is higher: 7.7% for the first, -16.4% for the second.

Going from CC(=O)c1c(C)nn(CC(=O)NC2CCCN(Cc3ccc(CC(C)C)cc3)C2)c1C (stereo not drawn) to Cc1ccn(CC(=O)NC2CCCN(Cc3ccc(CC(C)C)cc3)C2)n1 (stereo not drawn), the “hERG current change (%, negative = inhibition) at 10uM” value rises from -73.4% to -55.2%.

Compared with CC(C)Cc1ccc(CN2CCCC(NC(=O)CCN3CCCCC3=O)C2)cc1 (stereo not drawn), CC(C)Cc1ccc(CN2CCCC(NC(=O)CCN3CCOCC3)C2)cc1 (stereo not drawn) is higher in “hERG current change (%, negative = inhibition) at 10uM” value: -45.3% for the first, -37.4% for the second.

First: CC(C)Cc1ccc(CN2CCCC(NC(=O)Cn3cnnn3)C2)cc1 (stereo not drawn)
Second: CC(C)Cc1ccc(CN2CCCC(NC(=O)CCn3cnnn3)C2)cc1 (stereo not drawn)
The “hERG current change (%, negative = inhibition) at 10uM” value of the first is higher: -26.5% for the first, -46.2% for the second.

Going from Cc1noc(C)c1CCC(=O)NC1CCCN(Cc2ccc(Cl)cc2)C1 (stereo not drawn) to Cc1noc(C)c1CCC(=O)NC1CCCN(Cc2ccc(CC(C)C)cc2)C1 (stereo not drawn), the “hERG current change (%, negative = inhibition) at 10uM” value falls from -24% to -66.8%.

Going from CC(C)Cc1ccc(CN2CCCC(NC(=O)CSc3nncn3C)C2)cc1 (stereo not drawn) to Cn1c(SCC(=O)NC2CCCC2)nnc1-c1ccncc1, the “hERG current change (%, negative = inhibition) at 10uM” value rises from -23.7% to 33.9%.

First: CC(C)C[C@H](NC(=O)c1nc[nH]c1C(=O)NCc1ccc(CNC(=O)OC(C)(C)C)cc1)C(=O)OC(C)(C)C
Second: COc1ccc(CC(=O)NNC(=O)CCC(=O)Nc2cc(C)ccc2C)cc1
The “hERG current change (%, negative = inhibition) at 10uM” value of the first is lower: 2.06% for the first, 10.4% for the second.

Compared with CN(C)Cc1nc2c(c(=O)[nH]1)C1(CCCCC1)Cc1ccccc1-2, O=C(CN1C(=O)c2ccccc2S1(=O)=O)N1CCN(c2ccc(F)cc2)CC1 is higher in “hERG current change (%, negative = inhibition) at 10uM” value: -11.7% for the first, -7.37% for the second.

First: CSc1ccc(/C=C/C(=O)NC23CC4CC(CC(C4)C2)C3)cc1
Second: O=C(CCn1c(=O)oc2ccccc21)N1CCN(c2ccccc2F)CC1
The “hERG current change (%, negative = inhibition) at 10uM” value of the first is higher: 14.6% for the first, -23.8% for the second.

Compared with C=CCNC(=S)NNC(=O)c1ccc(OCCCC)cc1, CCc1ccc(C(=O)N/N=C(\C)c2ccncc2)s1 is lower in “hERG current change (%, negative = inhibition) at 10uM” value: 10.2% for the first, -11.1% for the second.

First: CCN(CC(=O)NC(C)C)C(=O)[C@@H](NC(=O)c1ccco1)C(C)C
Second: CS(=O)(=O)c1cccc(C(=O)NCc2ccccc2)c1
The “hERG current change (%, negative = inhibition) at 10uM” value of the first is higher: 11.5% for the first, -0.394% for the second.

Going from O=C(CCn1c(=S)oc2ccccc21)N1CCN(c2ccc(F)cc2)CC1 to O=C(CCn1c(=O)oc2ccccc21)N1CCN(c2ccc(F)cc2)CC1, the “hERG current change (%, negative = inhibition) at 10uM” value falls from -25.3% to -58%.

Compared with O=C(CCCn1c(=O)oc2ccccc21)N1CCN(c2ccc(F)cc2)CC1, O=C(CCCn1c(=O)oc2ccccc21)N1CCN(c2ccccn2)CC1 is higher in “hERG current change (%, negative = inhibition) at 10uM” value: -63.9% for the first, -47.6% for the second.

Compared with O=C1CCN(C(=O)CCCn2c(=O)oc3ccccc32)CC1, O=C(CCn1c(=O)oc2ccccc21)NCCCN1CCOCC1 is lower in “hERG current change (%, negative = inhibition) at 10uM” value: 17% for the first, 16.9% for the second.

First: O=C(CCN1C(=O)c2ccccc2S1(=O)=O)N1CCN(c2ccc(F)cc2)CC1
Second: Cl.O=C(CCN1C(=O)c2ccccc2S1(=O)=O)N1CCN(c2ccccc2)CC1
The “hERG current change (%, negative = inhibition) at 10uM” value of the first is lower: -61.9% for the first, 2.96% for the second.

Going from COc1ccc(C(=O)OCCN2C(=O)c3ccccc3C2=O)cc1 to Cc1ccc(Cn2ccnc2C(=O)Nc2ccccc2)cc1, the “hERG current change (%, negative = inhibition) at 10uM” value rises from -5.4% to 6.59%.

Going from COc1cc(OC)cc(-c2sc3ccc(OC)cc3c2C#CCCO)c1 to Cc1ccc(C2=Nc3cccnc3C(c3ccccc3)=NN2)cc1, the “hERG current change (%, negative = inhibition) at 10uM” value falls from 10.5% to 0.802%.

Going from Cc1[nH]c2ccccc2c1C(=O)NS(=O)(=O)Nc1ccccc1 to O=C(Nc1ccccc1)c1nccn1Cc1ccc(F)cc1, the “hERG current change (%, negative = inhibition) at 10uM” value falls from 9.15% to -10.9%.

With CC1(c2ccccc2)NC(=O)N(CC(=O)Nc2ccc(N3CCOCC3)cc2N2CCOCC2)C1=O (stereo not drawn) the “hERG current change (%, negative = inhibition) at 10uM” value was 6.74%.
